Laboratory results reported in the supplement of paper PMC5641865, “A screen for kinase inhibitors identifies antimicrobial imidazopyridine aminofurazans as specific inhibitors of the Listeria monocytogenes PASTA kinase PrkA” (The Journal of Biological Chemistry, 2017).
± gives the standard deviation of the averaged measurements.
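Further: End-point A600 read in BHI broth at 37 °C with 2% DMSO, inhibition computed as (1 − OD with compound plus ceftriaxone ÷ OD with ceftriaxone only) × 100.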

The compounds below were run on Listeria monocytogenes 10403S (assay: growth inhibition relative to ceftriaxone-alone control; higher = stronger potentiation of ceftriaxone growth inhibition). Settings: 10 µM; ceftriaxone 1 ug/ml; 12 h.
`Cc1ccccc1-n1c(Cn2ncc3c(N)ncnc32)nc2cccc(C)c2c1=O` was tested, and the growth inhibition was 15.4 ± 13%. Compound `CNC(=O)Oc1cc(C)c(/C=C/c2cncc(C(=O)NC)c2)c(C)c1` has a growth inhibition of 3.06 ± 7%. `Cc1ccccc1-n1c(Cn2cnc3c(N)ncnc32)nc2cccc(C)c2c1=O` showed a growth inhibition of -7.86 ± 4.1%. `Cn1cc(C2=C(c3cn(C4CCN(Cc5ccccn5)CC4)c4ccccc34)C(=O)NC2=O)c2ccccc21` gave a growth inhibition of 40.6 ± 17%. For `O=c1[nH]c2ccc(Cl)cc2c(N[C@@H]2CN3CCC2CC3)c1-c1nc2ccccc2[nH]1`, the growth inhibition was 96.1 ± 3.4%. `CCN1CCN(C(=O)Cc2ccc(Nc3ncc(F)c(Nc4ccc(C(=O)Nc5ccccc5Cl)cc4)n3)cc2)CC1` [Aurora A Inhibitor I] gave a growth inhibition of 7.11 ± 13%. With `CC(C)(C)c1cc(C=C(C#N)C#N)cc(Br)c1O` the growth inhibition was 103 ± 6.1%. Work on `CN[C@@H]1C[C@H]2O[C@@](C)([C@@H]1OC)n1c3ccccc3c3c4c(c5c6ccccc6n2c5c31)C(=O)NC4` [Staurosporine] yielded a growth inhibition of 102 ± 5%. With `COC[C@H]1OC(=O)c2coc3c2[C@@]1(C)C1=C(C3=O)[C@@H]2CCC(=O)[C@@]2(C)C[C@H]1OC(C)=O` [Wortmannin] the growth inhibition was 2.26 ± 1.5%.
